According to PubChem BioAssay (Tox21):
Where “and” joins values, the source holds several entries; their conditions need not be identical. Equal entries are not always repeated. Records with an inconclusive call do not appear. Calls of active or inactive are those of the source. Unless noted, calls come from the whole dose curve; as a rule, active = well fitted curve in the direction sought with a large enough effect in the repeat runs; inconclusive = weak or mixed curves; inactive = no such curve, though single readings can be large; an effect the other way counts as inactive or inconclusive.

How the values were obtained:
[1] = qHTS assay to identify small molecule agonists of the hypoxia (HIF-1) signaling pathway - cell viability counter screen (AID 1224844; calls by dose curve; note: nearly all actives have a fitted effect of over 50% in size)
Summary of the method: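 Viability counter screen: HRE-bla ME-180 cells plated 5 hrs before compound addition, treated 17 hrs at 37C and 5% CO2, then CellTiter-Glo added after the FRET reporter read; luminescence after 30 min.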

[2] = qHTS assay to identify small molecule agonists of H2AX (AID 1224845; active = well fitted activation curve with a large enough effect in the signal ratio in the repeat runs, not every such curve was filed as active; the % refers to the signal ratio)
Summary of the method: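 Wild-type CHO-K1 cells, plated overnight, exposed 3hr at 37C to 15 concentrations (0.76% DMSO final). Lysed, then HTRF anti-pH2AX (S139) cryptate and anti-H2AX-d2 antibodies, 24 hr room temperature; 665/620 nm emission read.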

[3] = qHTS assay to identify small molecule agonists of the hypoxia (HIF-1) signaling pathway (AID 1224846; active = well fitted activation curve with a large enough effect in the signal ratio in the repeat runs, not every such curve was filed as active; the % refers to the signal ratio)
Summary of the method: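 Agonist mode reporter screen. ME-180 cells stably expressing bla under HRE control received test compounds in DMSO for 17 hrs (37C, 5% CO2), and beta-lactamase activity was then detected with the CCF4-AM FRET substrate.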

[4] = qHTS assay to identify small molecule agonists of H2AX - cell viability counter screen (AID 1224847; calls by dose curve; note: top concentration of the series differs between compounds; nearly all actives have a fitted effect of over 30% in size)
Summary of the method: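 Compounds tested at 15 concentrations were incubated 3 hr at 37C with wild-type CHO-K1 cells; cellular ATP-based luminescence (CellTiter-Glo) indicated viability.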

[5] = qHTS RealTime-Glo MT Cell Viability Assay in HepG2 cells - 24 hour (AID 1224867); note: nearly all actives have a fitted effect of over 50% in size
Summary of the method: (§1)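 Tox21 10K library screened in qHTS format on HepG2 cells carrying RealTime-Glo reagents. Compounds were added after a 5 h preincubation, and the luminescent signal from continuous culture was measured repeatedly during 40 h treatment.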

[6] = qHTS RealTime-Glo MT Cell Viability Assay in HEK293 cells - 32 hour (AID 1224868); note: top concentration of the series differs between compounds; nearly all actives have a fitted effect of over 50% in size
Summary of the method: (§2)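 Luminescence generated by NanoLuc from substrate produced by living HEK293 cells served as the viability signal. Each value reflects the reading at its stated time point during continuous 40 h compound exposure at 37 C.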

[7] = A CellTox Green Cytotoxicity Assay to monitor cytotoxicity in HEK293 cells - 0 hour (AID 1224869); note: nearly all actives have a fitted effect of over 50% in size
Summary of the method: (§3)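 Dead-cell fluorescence measured kinetically: asymmetric cyanine dye, HEK293, 600 cells/well, 5 h settle, 23 nL cpd/DMSO, 37 C, reads 0–40 h every 8 h.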

[8] = A CellTox Green Cytotoxicity Assay to monitor cytotoxicity in HEK293 cells - 40 hour (AID 1224871); note: nearly all actives have a fitted effect of over 45% in size
Summary of the method: as §3

[9] = qHTS RealTime-Glo MT Cell Viability Assay in HEK293 cells - 16 hour (AID 1224872)
Summary of the method: as §2

[10] = qHTS RealTime-Glo MT Cell Viability Assay in HepG2 cells - 8 hour (AID 1224873); note: nearly all actives have a fitted effect of over 55% in size
Summary of the method: (§4)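 HepG2 cells (600/well) mixed with RealTime-Glo MT reagent, settled 5 h at 37 C/5% CO2 before compound addition. Nonlytic NanoLuc luminescence from viable-cell prosubstrate reduction read repeatedly during 40 h treatment at 37 C.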

[11] = qHTS RealTime-Glo MT Cell Viability Assay in HEK293 cells - 40 hour (AID 1224874); conditions: RealTime-Glo luminescence; max response: active compounds read low; note: nearly all actives have a fitted effect of over 50% in size
Summary of the method: (§5)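 600 HEK293 cells per well, dispensed already mixed with RealTime-Glo MT reagents. Compound dosing came 5 h later. The same wells were read for luminescence at 0, 8, 16, 24, 32 and 40 h of exposure at 37 C.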

[12] = A CellTox Green Cytotoxicity Assay to monitor cytotoxicity in HepG2 cells - 16 hour (AID 1224876); note: nearly all actives have a fitted effect of over 45% in size
Summary of the method: (§6)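 First, HepG2 cells (600/well) mixed with reagent were plated; second, after 5 h at 37 C they received compounds via pintool; third, fluorescence was measured at 0 h through 40 h at 8 h intervals.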

[13] = qHTS RealTime-Glo MT Cell Viability Assay in HepG2 cells - 32 hour (AID 1224877); note: nearly all actives have a fitted effect of over 55% in size
Summary of the method: as §1

[14] = A CellTox Green Cytotoxicity Assay to monitor cytotoxicity in HepG2 cells - 24 hour (AID 1224878); note: nearly all actives have a fitted effect of over 45% in size
Summary of the method: as §6

[15] = A CellTox Green Cytotoxicity Assay to monitor cytotoxicity in HepG2 cells - 40 hour (AID 1224879); note: nearly all actives have a fitted effect of over 40% in size
Summary of the method: as §6

[16] = qHTS RealTime-Glo MT Cell Viability Assay in HEK293 cells - 0 hour (AID 1224880); note: top concentration of the series differs between compounds; nearly all actives have a fitted effect of over 45% in size
Summary of the method: as §5

[17] = qHTS RealTime-Glo MT Cell Viability Assay in HepG2 cells - 40 hour (AID 1224870); note: nearly all actives have a fitted effect of over 50% in size
Summary of the method: as §4

[18] = A CellTox Green Cytotoxicity Assay to monitor cytotoxicity in HEK293 cells - 24 hour (AID 1224875)
Summary of the method: as §3
% is set by controls: 0 for no effect and ±100 for the full control effect.

OC1CCCc2ccccc21 (stereo unspecified)
inactive: Potency [1] | Potency [2] | Potency [3] | Potency [4] | Potency [5] | Potency [6] | Potency [7] | Potency [8] | Potency [9] | Potency [10] | max response [11] -0.638% | Potency [12] | Potency [13] | Potency [14] | Potency [15] | Potency [16]

Cl[Si](Cl)(c1ccccc1)c1ccccc1
inactive: Potency [1] | Potency [2] | Potency [3] | Potency [4] | Potency [5] | Potency [6] | Potency [7] | Potency [17] | Potency [9] | max response [11] -3.91% | Potency [13] | Potency [14] | Potency [15] | Potency [16]

O[C@@H]([C@H](O)[C@H](O)CBr)[C@H](O)CBr
inactive: Potency [1] | Potency [2] | Potency [3] | Potency [4] | Potency [5] | Potency [6] | Potency [7] | Potency [17] | Potency [8] | Potency [9] | Potency [10] | max response [11] 2.46% | Potency [18] | Potency [13] | Potency [14] | Potency [16]

COC(C)=O
inactive: Potency [1] | Potency [2] | Potency [3] | Potency [4] | Potency [6] | Potency [7] | Potency [17] | Potency [8] | Potency [9] | max response [11] -13.9% | Potency [18] | Potency [12] | Potency [13] | Potency [14] | Potency [15] | Potency [16]

NC(=O)c1cccc([N+](=O)[O-])c1
inactive: Potency [1] | Potency [2] | Potency [3] | Potency [4] | Potency [5] | Potency [6] | Potency [7] | Potency [8] | Potency [9] | max response [11] -0.169% | Potency [18] | Potency [12] | Potency [13] | Potency [14] | Potency [15] | Potency [16]

CCCNCCC
inactive: Potency [1] | Potency [2] | Potency [3] | Potency [4] | Potency [5] | Potency [6] | Potency [7] | Potency [17] | Potency [8] | Potency [9] | Potency [10] | max response [11] -5.51% | Potency [18] | Potency [12] | Potency [13] | Potency [14] | Potency [15] | Potency [16]

COCCOc1cc2cc(C(=O)NC3CCN(C(C)C)CC3)n(CC(=O)Nc3ccc(Cl)cn3)c2cn1
inactive: Potency [1] | Potency [2] | Potency [3] | Potency [4] | Potency [5] | Potency [6] | Potency [7] | Potency [17] | Potency [10] | max response [11] -25.3% | Potency [12] | Potency [13] | Potency [14] | Potency [15] | Potency [16]

c1ccsc1
inactive: Potency [1] | Potency [2] | Potency [3] | Potency [4] | Potency [5] | Potency [6] | Potency [7] | Potency [17] | Potency [9] | Potency [10] | max response [11] -2.24% | Potency [18] | Potency [12] | Potency [13] | Potency [14] | Potency [15] | Potency [16]

C=Cc1ccccc1C=C
inactive: Potency [1] | Potency [2] | Potency [3] | Potency [4] | Potency [5] | Potency [6] | Potency [7] | Potency [9] | max response [11] 16.3% | Potency [18] | Potency [12] | Potency [13] | Potency [14] | Potency [16]

C=Cc1cccc(C)c1
inactive: Potency [1] | Potency [2] | Potency [3] | Potency [4] | Potency [5] | Potency [6] | Potency [7] | Potency [8] | Potency [9] | max response [11] -2.09% and 3.82% | Potency [13] | Potency [14] | Potency [15] | Potency [16]

NC[C@H]1O[C@H](O[C@H]2[C@H](O[C@@H]3O[C@H](CO)[C@@H](O)[C@H]3O)C(O)[C@H](N)C[C@@H]2N)[C@H](N)[C@@H](O)[C@@H]1O (stereo partly specified)
inactive: activity change, negative = cytotoxicity [1] -1.39% [at 6.97 µM] | activation (H2AX phosphorylation) [2] -1.16% [at 14 µM] | activation [3] -1.07% [at 7.01 µM] | activity change, negative = cytotoxicity [4] -3.49% [at 14 µM] | activity change, negative = cytotoxicity [5] -0.277% [at 6.97 µM] | activity change, negative = cytotoxic [6] 4.84% [at 6.97 µM] | cytotoxicity [7] -7.77% [at 6.97 µM] | activity change, negative = cytotoxic [17] 0.986% [at 6.97 µM] | cytotoxicity increase [8] -12.4% [at 6.97 µM] | activity change, negative = cytotoxicity [9] 3.13% [at 6.97 µM] | viability change, negative = cytotoxic [10] 2.91% [at 6.97 µM] | max response [11] 4.82% | activity change [18] -9.09% [at 6.97 µM, active compounds read high] | cytotoxicity increase [12] 11% [at 6.97 µM] | activity change, negative = cytotoxic [13] 0.467% [at 6.97 µM] | cytotoxicity [14] 9.58% [at 6.97 µM] | cytotoxicity increase [15] 9.38% [at 6.97 µM] | activity change, negative = cytotoxicity [16] 10.7% [at 6.97 µM]

CCC(=O)OC(=O)CC
inactive: Potency [1] | Potency [2] | Potency [3] | Potency [4] | Potency [5] | Potency [6] | Potency [7] | Potency [17] | Potency [8] | Potency [9] | max response [11] 0.495% | Potency [18] | Potency [12] | Potency [13] | Potency [14] | Potency [15] | Potency [16]

O=C(O)Cc1ccccc1Nc1c(Cl)cccc1Cl
inactive: Potency [1] | Potency [2] | Potency [3] | Potency [4] | Potency [5] | Potency [6] | Potency [7] | Potency [17] | Potency [8] | Potency [9] | Potency [10] | max response [11] 15.1% and 6.54% | Potency [18] | Potency [12] | Potency [13] | Potency [14] | Potency [15] | Potency [16]

COc1ccc(NC(=O)CC(C)=O)cc1
inactive: Potency [1] | Potency [2] | Potency [3] | Potency [4] | Potency [5] | Potency [6] | Potency [7] | Potency [17] | Potency [9] | max response [11] 8.59% | Potency [13] | Potency [14] | Potency [15] | Potency [16]

CC(CO)Oc1ccccc1 (stereo unspecified)
inactive: Potency [1] | Potency [2] | Potency [3] | Potency [4] | Potency [5] | Potency [6] | Potency [7] | Potency [17] | Potency [8] | Potency [9] | Potency [10] | max response [11] -11% | Potency [18] | Potency [12] | Potency [13] | Potency [14] | Potency [15] | Potency [16]
